The values that follow come from publication PMC7862700, “An all-to-all approach to the identification of sequence-specific readers for epigenetic DNA modifications on cytosine”.

HSF1, sequence (Q00613 whole entry): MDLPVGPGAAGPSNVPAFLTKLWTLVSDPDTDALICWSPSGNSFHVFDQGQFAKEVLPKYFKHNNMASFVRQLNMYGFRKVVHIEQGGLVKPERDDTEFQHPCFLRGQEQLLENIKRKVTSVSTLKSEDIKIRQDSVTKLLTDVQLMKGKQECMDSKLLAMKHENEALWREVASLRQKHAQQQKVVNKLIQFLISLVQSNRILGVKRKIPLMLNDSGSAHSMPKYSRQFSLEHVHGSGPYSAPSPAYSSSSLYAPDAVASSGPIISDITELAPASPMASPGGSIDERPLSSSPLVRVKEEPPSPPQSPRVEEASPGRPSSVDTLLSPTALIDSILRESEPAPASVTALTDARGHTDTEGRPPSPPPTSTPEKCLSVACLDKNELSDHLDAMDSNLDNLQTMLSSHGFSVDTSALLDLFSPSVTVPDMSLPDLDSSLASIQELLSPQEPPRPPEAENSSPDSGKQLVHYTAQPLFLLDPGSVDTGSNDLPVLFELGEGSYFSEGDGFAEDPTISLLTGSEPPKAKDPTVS

The target of one experiment is T1, ELK1 (Homo sapiens, UniProt P19419 1-428).
T1 sequence: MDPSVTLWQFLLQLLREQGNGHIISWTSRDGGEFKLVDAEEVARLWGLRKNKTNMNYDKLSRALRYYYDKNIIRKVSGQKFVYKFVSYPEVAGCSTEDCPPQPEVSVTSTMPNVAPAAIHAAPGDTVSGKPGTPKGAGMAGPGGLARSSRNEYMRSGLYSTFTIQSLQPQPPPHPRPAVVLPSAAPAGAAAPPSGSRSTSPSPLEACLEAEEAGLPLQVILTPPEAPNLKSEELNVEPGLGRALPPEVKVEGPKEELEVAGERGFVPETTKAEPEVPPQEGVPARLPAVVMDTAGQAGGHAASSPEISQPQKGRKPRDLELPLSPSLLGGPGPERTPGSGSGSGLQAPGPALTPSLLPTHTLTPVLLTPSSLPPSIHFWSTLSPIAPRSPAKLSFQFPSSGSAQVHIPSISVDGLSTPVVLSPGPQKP
Nature of the experiment: DAPPL (digital affinity profiling via proximity ligation, sequencing); 10 mM Tris-HCl pH 7.5, 50 mM NaCl, 1 mM DTT, 4% glycerol, room temperature, 30 min; GST-TFs on glutathione beads, 16-mer random dsDNA library, 0.1% formaldehyde crosslink after washing; high values mean tight binding. The conditions noted are these: protein: recombinant; tags: N-terminal GST; dsDNA, one strand shown. A digest of the protocol: (§1)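 Binding signal is defined as a hexamer's read frequency for one factor over its frequency for the tag-only sample. To obtain reads, GST-fused human transcription factors were expressed in yeast, captured on glutathione beads, barcoded with DNA and pooled with that sample. Pools met 200 nmole of a 16-mer random double-stranded DNA library in Tris/NaCl/DTT/glycerol buffer for 30 min at room temperature before washing, 0.1% formaldehyde crosslinking, proximity ligation (BsaI/T4 ligase, 1 h, 37 °C), PCR and Illumina NextSeq500 sequencing.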
For GAATGG, the binding signal is 1 fold enrichment (6-mer frequency, TF over GST control).
Still for that read-out and setting: the result for AGAATG reads 1.01 fold enrichment (6-mer frequency, TF over GST control); that for TCGAGT, 1.01 fold enrichment (6-mer frequency, TF over GST control).

Another experiment concerns the target T2, EHF (Homo sapiens, UniProt Q9NZC4 1-300).
T2 sequence: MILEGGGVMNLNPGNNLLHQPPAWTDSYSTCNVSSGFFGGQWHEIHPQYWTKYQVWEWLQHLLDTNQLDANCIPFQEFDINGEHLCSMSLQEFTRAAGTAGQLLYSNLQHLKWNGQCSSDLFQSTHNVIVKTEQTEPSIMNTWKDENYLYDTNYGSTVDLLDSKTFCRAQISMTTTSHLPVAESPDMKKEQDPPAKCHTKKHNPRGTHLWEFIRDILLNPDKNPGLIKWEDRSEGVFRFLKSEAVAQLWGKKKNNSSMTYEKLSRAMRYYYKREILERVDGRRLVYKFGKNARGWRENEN
Described as above. The conditions noted are these: protein: recombinant; tags: N-terminal GST; dsDNA, one strand shown. A digest of the protocol: as §1
Turning to TTAGGA, the binding signal is 1 fold enrichment (6-mer frequency, TF over GST control).
GGCTTT: the binding signal was 1.05 fold enrichment (6-mer frequency, TF over GST control).
On the same count and under the same terms, the result for GAATGG reads 1.02 fold enrichment (6-mer frequency, TF over GST control); that for AGAATG, 1.02 fold enrichment (6-mer frequency, TF over GST control).

In a further experiment the target is SPI1 (Homo sapiens, UniProt P17947 1-270). The description is as above. The conditions noted are these: protein: recombinant; tags: N-terminal GST; dsDNA, one strand shown. The method, boiled down:
as §1
As to AGAATG, the binding signal is 1.01 fold enrichment (6-mer frequency, TF over GST control).
Still for that read-out and setting: to TTCAGA belongs 1.04 fold enrichment (6-mer frequency, TF over GST control); to TTTAGA, 1.05 fold enrichment (6-mer frequency, TF over GST control).
For GTAGAA, the binding signal is 1.01 fold enrichment (6-mer frequency, TF over GST control).

In the next experiment the target is T3, ELK3 (Homo sapiens, UniProt P41970 1-407).
T3 sequence: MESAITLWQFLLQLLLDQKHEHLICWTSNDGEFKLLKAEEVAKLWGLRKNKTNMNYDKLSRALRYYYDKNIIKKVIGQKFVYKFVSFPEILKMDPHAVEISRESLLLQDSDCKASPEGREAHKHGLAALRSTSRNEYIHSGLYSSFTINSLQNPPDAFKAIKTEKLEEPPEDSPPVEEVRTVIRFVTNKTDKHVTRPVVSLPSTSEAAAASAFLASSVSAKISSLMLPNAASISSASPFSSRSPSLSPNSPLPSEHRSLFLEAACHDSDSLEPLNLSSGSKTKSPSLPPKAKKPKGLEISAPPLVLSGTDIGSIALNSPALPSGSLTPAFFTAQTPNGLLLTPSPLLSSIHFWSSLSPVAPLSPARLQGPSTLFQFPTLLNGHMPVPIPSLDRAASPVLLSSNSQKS
The description is as above. The conditions noted are these: protein: recombinant; tags: N-terminal GST; dsDNA, one strand shown. The method, boiled down:
as §1
GGCTTT: the binding signal was 1.11 fold enrichment (6-mer frequency, TF over GST control).
Same read-out and setting: the result for AGAATG reads 1.01 fold enrichment (6-mer frequency, TF over GST control); that for ATCAAG, 1.04 fold enrichment (6-mer frequency, TF over GST control).

The next experiment addresses HSF1 (Homo sapiens, UniProt Q00613 1-529). Described as above. The conditions noted are these: protein: recombinant; tags: N-terminal GST; chain copies: 3; dsDNA, one strand shown. The method, boiled down:
as §1
As to ACCAGA, the binding signal was 1.55 fold enrichment (6-mer frequency, TF over GST control).
On the same count and under the same terms, the result for AGATTG reads 1.01 fold enrichment (6-mer frequency, TF over GST control); that for TTAGGA, 1.28 fold enrichment (6-mer frequency, TF over GST control).
CGTCGA: the binding signal is 1.06 fold enrichment (6-mer frequency, TF over GST control).
Take AGGGAT: the binding signal was 1.1 fold enrichment (6-mer frequency, TF over GST control).
Same read-out and setting: the result for GGTTAA reads 1.02 fold enrichment (6-mer frequency, TF over GST control); that for TACGAG, 1.26 fold enrichment (6-mer frequency, TF over GST control).
On to GTCTGG, for which the binding signal is 1.06 fold enrichment (6-mer frequency, TF over GST control).
For the sequence CAGATA, the binding signal was 1.12 fold enrichment (6-mer frequency, TF over GST control).
With GATTAG, the binding signal was 2.22 fold enrichment (6-mer frequency, TF over GST control).
Same read-out and setting: to AGAATC belongs 1.74 fold enrichment (6-mer frequency, TF over GST control); to CAGATC, 1.09 fold enrichment (6-mer frequency, TF over GST control).
Still for that read-out and setting: the result for GCATTA reads 1.16 fold enrichment (6-mer frequency, TF over GST control); that for GGGATT, 1.75 fold enrichment (6-mer frequency, TF over GST control).
On to AGACTA, for which the binding signal was 1.06 fold enrichment (6-mer frequency, TF over GST control).
Still for that read-out and setting: to AGCATA belongs 1.04 fold enrichment (6-mer frequency, TF over GST control); to TAAGAC, 1.22 fold enrichment (6-mer frequency, TF over GST control).
Turning to TAAGAG, the binding signal was 1.19 fold enrichment (6-mer frequency, TF over GST control).
Turning to GCGATT, the binding signal is 1.23 fold enrichment (6-mer frequency, TF over GST control).
On the same count and under the same terms, the result for CGAGAT reads 1.52 fold enrichment (6-mer frequency, TF over GST control); that for AATCGT, 1.01 fold enrichment (6-mer frequency, TF over GST control).
On the same count and under the same terms, the result for GGCTTT reads 1.11 fold enrichment (6-mer frequency, TF over GST control); that for TCGTAA, 1.12 fold enrichment (6-mer frequency, TF over GST control); that for CGGATT, 1.56 fold enrichment (6-mer frequency, TF over GST control).
On the same count and under the same terms, to GAATGG belongs 1.07 fold enrichment (6-mer frequency, TF over GST control).
Consider AGAATG, for which the binding signal was 2.08 fold enrichment (6-mer frequency, TF over GST control).
TTCAGA: the binding signal was 1.09 fold enrichment (6-mer frequency, TF over GST control).
Still for that read-out and setting: to TCGAGA belongs 2.36 fold enrichment (6-mer frequency, TF over GST control).
Same read-out and setting: the result for TCAAGA reads 1.12 fold enrichment (6-mer frequency, TF over GST control); that for TTTAGA, 1.37 fold enrichment (6-mer frequency, TF over GST control); that for TTAGAG, 1.25 fold enrichment (6-mer frequency, TF over GST control).
Still for that read-out and setting: the result for GGATAA reads 1.2 fold enrichment (6-mer frequency, TF over GST control); that for TAGAGA, 1.3 fold enrichment (6-mer frequency, TF over GST control); that for ACGCGA, 1.04 fold enrichment (6-mer frequency, TF over GST control).
In the case of AGAAAG, the binding signal was 1.87 fold enrichment (6-mer frequency, TF over GST control).
GTAGAA: the binding signal was 1.47 fold enrichment (6-mer frequency, TF over GST control).
Same read-out and setting: to TCGAGT belongs 1.41 fold enrichment (6-mer frequency, TF over GST control); to ATCAAG, 1.03 fold enrichment (6-mer frequency, TF over GST control).
With AGATCA, the binding signal is 1.21 fold enrichment (6-mer frequency, TF over GST control).

A further experiment deals with T4, ETV2 (Homo sapiens, UniProt O00321 1-342).
T4 sequence: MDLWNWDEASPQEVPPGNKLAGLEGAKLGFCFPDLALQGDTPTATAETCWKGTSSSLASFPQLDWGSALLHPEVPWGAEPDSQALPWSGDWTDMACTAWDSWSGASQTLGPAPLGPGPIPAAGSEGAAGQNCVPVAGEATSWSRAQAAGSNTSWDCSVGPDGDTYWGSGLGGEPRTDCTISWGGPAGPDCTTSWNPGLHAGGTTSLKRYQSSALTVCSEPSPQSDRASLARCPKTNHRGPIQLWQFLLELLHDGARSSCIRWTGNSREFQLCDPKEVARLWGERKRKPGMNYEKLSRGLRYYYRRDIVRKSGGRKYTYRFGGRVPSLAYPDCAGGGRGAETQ
The experiment is described as above. The conditions noted are these: protein: recombinant; tags: N-terminal GST; dsDNA, one strand shown. A digest of the protocol: as §1
As to ACCAGA, the binding signal was 1.01 fold enrichment (6-mer frequency, TF over GST control).
As to CGTCGA, the binding signal was 1.01 fold enrichment (6-mer frequency, TF over GST control).
Still for that read-out and setting: to GTCTGG belongs 1.02 fold enrichment (6-mer frequency, TF over GST control); to CAGATC, 1.02 fold enrichment (6-mer frequency, TF over GST control).
Still for that read-out and setting: the result for CGAGAT reads 1.07 fold enrichment (6-mer frequency, TF over GST control).
Same read-out and setting: to GGCTTT belongs 1.15 fold enrichment (6-mer frequency, TF over GST control).
GAATGG: the binding signal was 1.1 fold enrichment (6-mer frequency, TF over GST control).
Same read-out and setting: the result for AGAATG reads 1.01 fold enrichment (6-mer frequency, TF over GST control); that for TTCAGA, 1.08 fold enrichment (6-mer frequency, TF over GST control).
